Test results reported in PubChem BioAssay (NCI).
This is part of a sample that, as a whole, favours compounds with a hit. Of some 83,000 tested, about 20% had one in any assay.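 Assay: single dose, 48 h. Readout: percent growth (0 = no net growth; negative = cell death). Active: <10.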 Values without a mark were called inactive. The source made the active and inactive calls.

Test system: HL-60(TB) leukemia
Experiment: NCI-60 one-dose screen, 48 h (100 = growth as untreated, 0 = no growth, -100 = all killed)
Conditions: 10 µM unless noted

| SMILES | growth |
| --- | --- |
| O=C1c2ccccc2C(=O)c2c(N=Nc3sc(=O)[nH]c3S)cccc21 | 111% |
| CN1CCC(COc2cnc(-c3cccc(Cn4nc(-c5cccc(C#N)c5)ccc4=O)c3)nc2)CC1 | 95.3% |
| O=C(O)Cc1ccc(O)c(O)c1 | 82.1% |
| O=C1c2cccnc2C(=O)c2c1c(C(=O)OCCc1ccccn1)c1ccccn21 | -19.5% (active) |
| COC(=O)N[C@H]1CCc2c(Cl)c(OC)c(OC)c(OC)c2-c2ccc(SC)c(=O)cc21 | -42.4% (active) |
| CN(C)c1ccc(/C=C\c2cccc[n+]2C)cc1 | 27.2% |
| O=C(N=Nc1c(Cl)c(O)c2ccccc2c1O)C(=O)Nc1cccc(C(F)(F)F)c1 | 6.33% (active) |
| CCS(=O)(=O)OCCO[C@H]1Cc2cc3ccc(=O)oc3cc2OC1(C)C | 106% |
| Nc1ccc(C2=CC(c3ccc(Cl)cc3)N3C=CSC3=N2)cc1 (stereo not given) | -19.3% (active) |
| COc1cccc(Oc2ccccc2NC(=O)CNC(=O)c2cccc3ccccc23)c1 | -25.2% [5 µM] (active) |
| O=C(CSc1nc(-c2ccc(Cl)cc2)cn1-c1ccc(Cl)cc1)c1ccc(Br)cc1 | 97.1% |
| COc1cc2ncnc(Nc3ccc(S(=O)(=O)Nc4cc(C)on4)cc3)c2cc1OCCCN1CCN(c2ccc([N+](=O)[O-])cc2)CC1 | 118% |
| O=P(O)(O)OCC1OC(n2cnc3c(NCc4ccco4)ncnc32)C(O)C1O (stereo not given) | -6.93% (active) |
| COc1ccc(-c2nc3c(N)c(CO)c(C)nc3o2)cc1 | 98.3% |
| COc1ccccc1C(=O)Nc1cccc(NC(=O)c2ccoc2C)c1 | -18.3% (active) |
| CCCCCCCCOc1ccc(/C=N/Nc2cc(C)nc3ccc(Br)cc23)cc1 | 60.4% |
| COc1cc(/C=C/C(=O)c2cccnc2Nc2ccc(F)cc2)cc(OC)c1OC | 5.42% (active) |
| Cc1cc(C)c([I+]c2c(C)cc(C)cc2C)c(C)c1 | -64.3% (active) |
| O=C(Nc1ccc(N2CCCCC2)c(Cl)c1)c1ccc(Br)o1 | 46.3% |
| COC(=O)/C(CCC=C(C)C)=C1\[C@@H](OC(C)=O)C[C@@]2(C)[C@H]1C/C(=N/O)[C@H]1[C@@]3(C)CC/C(=N\O)[C@@H](C)[C@@H]3CC[C@@]12C | 89.3% |
| C=C(CN1CC=CCC1)[C@@H]1CC[C@]2(C(=O)OC)CC[C@]3(C)[C@H](CC[C@@H]4[C@@]5(C)CC[C@H](OC(C)=O)C(C)(C)[C@@H]5CC[C@]43C)[C@@H]12 | 49.6% |
| CCN(C(=O)N1CCN(c2cc3c(cc2F)c(=O)c(C(=O)O)cn3C2CC2)CC1)c1nc(-c2ccccc2)cs1 | -34% (active) |
| ClC(Cl)c1nc(-c2ccccc2)n2nc(-c3ccccc3)cc2n1 | -7.03% (active) |
| O=C(O)COc1ccc2c(=O)c3sc4c(=O)c5ccccc5c(=O)c4c3c(=O)c2c1 | 42.7% |
| O=C1CC(C(F)(F)F)=NN1C(=O)c1nn(-c2ccc(Cl)cc2)cc1O | 105% |
